The text below walks through data of PubChem BioAssay (NCI).

Values joined by “and” are separate entries in the source; they are usually repeats but may differ in a detail not shown here. Equal values may be shown once. Compounds without any hit were thinned out: in the full panel of roughly 79,000, 15% have a hit. Unmarked numbers belong to inactive results. Active and inactive are the calls of the source. Rule as the data show it: active = growth inhibition above about 70%; inactive = the rest.

The experiment is described as follows: NCI Yeast Anticancer Drug Screen. Data for the rad50 strain (AID 155).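 Also: 0% = growth of vehicle-only cultures of the same strain.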 The note with it: S. cerevisiae rad50 strain growth inhibition, active compounds read high; at 50.0 µM unless noted. The gist of the method: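 A DNA repair-deficient yeast mutant serves as the test organism; compound-induced growth inhibition is calculated against vehicle-treated cells.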
With `NNC(=O)CCn1[nH]c(=O)c(Cl)c(Cl)c1=O`, the growth inhibition is 13.9%. Turning to `Oc1ccc(Br)cc1/C=N/c1nc2ccccc2s1.Oc1ccc(Br)cc1/C=N/c1nc2ccccc2s1.[Cu]`, the growth inhibition is 38%. In the case of `COc1ccccc1C(=O)NCC1CCCN2CCCCC12` (stereo not given) it was 6.5%; in that of `CCOC(=O)c1nnsc1N/N=C\c1ccc([N+](=O)[O-])cc1`, -5.05%; in that of `O=C1OC(=O)C2C3CC(C(Br)C3Br)C12` (stereo not given), 3.8%. In the case of `Cc1ccc(/C=C/C(=O)C(C)CN(C)C)cc1C` (stereo not given) it was -1%; in that of `CC(C)(O)CCO`, -38.4%; in that of `CCOC(=O)C/C(O)=C(/C=N/C(=S)NNC(C)=O)C(=O)OCC`, -27.1%. In the case of `CC1/C(=N\O)CC2C3(C)CCC2(C(C)C(=O)O)C(=O)C13` (stereo not given) it was 4.75%. With `COc1nc(NC2OC(CO)C(O)C(O)C2O)c(C(=O)CCl)c(=O)n1C` (stereo not given), the growth inhibition was 3.9%.

As to `C/C(=N/NC(N)=S)c1c(C)[nH]c2ccccc12`, the growth inhibition was 3.1%. In the case of `O=C(Nc1ccc(O)cc1)c1ccc([N+](=O)[O-])cc1` it was -1.75%; in that of `CCC(SC(CC)(CC)C(=O)O)C(N)=O` (stereo not given), -9.9%; in that of `Cc1cccc(NC(=O)Nc2ccccc2Cl)n1`, 23.5%. In the case of `c1ccc(N=NC2(c3ccccc3)CC(c3ccccc3)=NN(c3ccccc3)C2NNc2ccccc2)cc1` (stereo not given) it was 53%; in that of `CCCOC(=O)c1ccc(O)cc1.[Cu+2]`, 5%. `O=C(O)c1ccccc1SSc1ccccc1C(=O)O`: the growth inhibition was 10.2% and -7.05%. In the case of `CN(C)CC1CCCCCC(CN(C)C)C1=O` (stereo not given) it was -17.9% and 38%; in that of `Cc1ccc(NC(=O)c2c(Br)c(Br)c(Br)c(Br)c2C(=O)O)cc1Cl`, -1.75%.

On to `O=c1[nH][nH]c2ccccc12`, for which the growth inhibition was 23.1%.

In the case of `C=CCN1C(=O)CS/C1=N/NC(=O)C(O)(c1ccccc1)c1ccccc1`, the growth inhibition is -19.6%.

Consider `O=C(O)CN(CCO)CCN(CC(=O)O)CC(=O)O.[Fe+2]`, for which the growth inhibition is 6%. For `O=C(O)CNC(=S)SCC(=O)O`, the growth inhibition was -2.4%. As for `NC(=O)Nc1ccc(/C=C\c2ccnc3ccccc23)cc1`, the growth inhibition was -19.7%. Take `Cc1[nH]c(=O)cc2c1[nH]c1ccccc12`: the growth inhibition is -0.4%. For the compound `CS(=O)CCC1C(=O)OC(C(C)(C)C)N1C(=O)c1ccccc1` (stereo not given), the growth inhibition is 8.25%.

Consider `O=C(Nc1cccc(I)c1)OCCCl`, for which the growth inhibition is 79.8% (active). In the case of `O=c1n(-c2ccccc2)c(=O)n(-c2ccccc2)c(=O)n1-c1ccccc1`, the growth inhibition was -2.2%. As for `CC(C)OC(=O)/C=C/CCCC1CCCCC1`, the growth inhibition is -10.5%. In the case of `Oc1cc2c(cc1-c1cc3c(cc1O)OCO3)OCO2` it was -21.1%; in that of `CN1OC(=O)OC(C)(c2ccccc2)C1=O` (stereo not given), 2.9%. In the case of `COc1ccc(-c2nc(Sc3c([N+](=O)[O-])ncn3C)n[nH]2)cc1` it was -1.25%; in that of `Cc1cc(C(=O)O)cc(C)c1N(C)C=O`, -0.8%; in that of `CCOC(OCC)C1(C)CC=CCC1` (stereo not given), 20.4%. In the case of `CN(C)c1cccc2ccccc12` it was -1.25%; in that of `CC1(CO)COC(C)(C)OC1`, 16.1%.

Turning to `COC(=O)C(CCCCCCCC(C(=O)OC)c1nc2n(c1O)C(=N)N=N2)c1nc2n(c1O)C(=N)N=N2` (stereo not given), the growth inhibition was -20.6%. Turning to `CN1C(=O)OC2OC(C)(c3ccc(S(=O)(=O)c4ccccc4)cc3)C(=O)CC21` (stereo not given), the growth inhibition was -7.1%. Consider `CC1(C)OC2OC3C(O)C(=O)OC3C2O1` (stereo not given), for which the growth inhibition was -36.8%.

On to `N#Cc1cccc2c1Nc1ccccc1S2`, for which the growth inhibition is -9.75%.
